# From the supplement of paper PMC7695840
# Counter-ions that a name gives are not always drawn.
# Key:
# [1] = system: Staphylococcus aureus MW2 delta-mecA (mecA-); test: normalized GFP fluorescence (growth of mecA- strain) (fraction of control range); higher = more growth of mecA- strain; settings: compound concentration: 150 uM; cefoxitin: subinhibitory; fluorescent label: GFP
# Procedure, shortened: (§1)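 Fluorescence from DsRed (540/590) and GFP (485/520) was recorded after 20 h of static growth at 37 °C and 90% humidity. The wells held a 1:1 mix of pre-induced S. aureus MW2 cells, gene-bearing with DsRed and gene-deleted with GFP, in LB with a daily-set subinhibitory antibiotic dose, dispensed at 5 µL/well onto 150 μM compound (1.5% DMSO) in 1536-well plates, single replicate. Each channel was scaled per plate between single-strain control medians, excluding plates with high untreated ratios and rows with DsRed/GFP >10.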
# [2] = system: Staphylococcus aureus MW2 (mecA+); test: normalized DsRed fluorescence (growth of mecA+ strain) (fraction of control range); higher = more growth of mecA+ strain; settings: compound concentration: 150 uM; cefoxitin: subinhibitory; fluorescent label: DsRed
# Procedure, shortened: as §1
Compound,normalized GFP fluorescence [1],normalized DsRed fluorescence [2]
Cc1cccc(N(C)C(=S)Oc2ccc3ccccc3c2)c1,0.561,0.911
C[C@H](NCc1ccc(OCc2cccc(F)c2)cc1)C(N)=O,0.957,0.675
CCc1c2c(nc3ccc(OC(=O)N4CCC(N5CCCCC5)CC4)cc13)-c1cc3c(c(=O)n1C2)COC(=O)[C@]3(O)CC,0.461,0.626
CC[C@H](C)C(=O)O[C@H]1C[C@@H](C)C=C2C=C[C@H](C)[C@H](CC[C@@H]3C[C@@H](O)CC(=O)O3)[C@H]21,0.345,0.697
Nc1ccc(S(=O)(=O)Nc2ccccn2)cc1,0.364,0.542
NC(=O)c1cccnc1 [Nicotinamide (Niacinamide)],0.478,0.458
CC(=O)OCC(=O)NCCCOc1cccc(CN2CCCCC2)c1 [Roxatidine acetate HCl],0.438,0.76
Cc1nccn1CC1CCc2c(c3ccccc3n2C)C1=O (stereo unspecified),0.319,0.626
CC(CN(C)C)CN1c2ccccc2CCc2ccccc21 (stereo unspecified),0.0825,1.55
O=C(O)CCC(=O)Nc1ccc(S(=O)(=O)Nc2nccs2)cc1,0.332,1.01
O=c1ccn([C@@H]2O[C@H](CO)[C@@H](O)[C@H]2O)c(=O)[nH]1 [Uridine],0.265,0.849
OCCOCCN1CCN(C(c2ccccc2)c2ccc(Cl)cc2)CC1 (stereo unspecified),-0.0253,0.833
CC1(C)O[C@@H]2C[C@H]3[C@@H]4CCC5=CC(=O)C=C[C@]5(C)[C@H]4[C@@H](O)C[C@]3(C)[C@]2(C(=O)CO)O1,0.387,1.36
NCCc1ccc(O)c(O)c1,0.483,0.728
O=C(NC[C@H]1CN(c2ccc(N3CCOCC3=O)cc2)C(=O)O1)c1ccc(Cl)s1 [Rivaroxaban (Xarelto)],0.0017,0.837
CCCCCCOC(=O)NC(=N)c1ccc(NCc2nc3cc(C(=O)N(CCC(=O)OCC)c4ccccn4)ccc3n2C)cc1,0.00832,0.473
CC1=C(CC(=O)O)c2cc(F)ccc2/C1=C\c1ccc([S+](C)[O-])cc1 (stereo unspecified),0.33,0.476
CC1(C)[C@@H](O)CC[C@]2(C)[C@H]3C(=O)C=C4[C@@H]5C[C@@](C)(C(=O)O)CC[C@]5(C)CC[C@@]4(C)[C@]3(C)CC[C@@H]12 [Enoxolone (Glycyrrhetin)],0.0336,0.987
CC(C)N1CCN(c2ccc(OCC3COC(Cn4cncn4)(c4ccc(Cl)cc4Cl)O3)cc2)CC1 (stereo unspecified),0.199,0.734
CC(C)Cc1ccc(C(C)C(=O)O)cc1 (stereo unspecified),0.142,0.294
COc1ccc(CC(C)NCC(O)c2ccc(O)c(NC=O)c2)cc1 (stereo unspecified) [Formoterol hemifumarate],0.777,0.699
O=C1O[C@H]([C@@H](O)CO)C(O)=C1O,0.78,0.485
COc1cc2nc(N3CCN(C(=O)c4ccco4)CC3)nc(N)c2cc1OC,0.593,0.809
CN1CCC(=C2c3ccccc3CC(=O)c3sccc32)CC1 [Ketotifen fumarate (Zaditor)],0.402,0.799
CC(=O)OCC(=O)[C@@]1(O)CC[C@H]2[C@@H]3CCC4=CC(=O)CC[C@]4(C)[C@@]3(F)[C@@H](O)C[C@@]21C,0.287,0.642
CC(=O)CCCCn1c(=O)c2c(ncn2C)n(C)c1=O,0.276,0.952

Compound,normalized GFP fluorescence [1],normalized DsRed fluorescence [2]
COc1ccc(C[C@@H]2c3cc(OC)c(OC)cc3CC[N@+]2(C)CCC(=O)OCCCCCOC(=O)CC[N@@+]2(C)CCc3cc(OC)c(OC)cc3[C@H]2Cc2ccc(OC)c(OC)c2)cc1OC [Cisatracurium besylate (Nimbex)],0.62,0.713
CCN(CCCc1ccccc1)CCCc1ccccc1,0.1,1.17
CCN(CC)C(=O)c1ccc(O)c(OC)c1,0.00273,0.0959
Cc1ccc(N(CC2=NCCN2)c2cccc(O)c2)cc1,0.3,0.634
CC(=O)Oc1ccccc1C(=O)O [Aspirin (Acetylsalicylic acid)],0.393,0.803
CCCCCCOC(=O)NC(=N)c1ccc(NCc2nc3cc(C(=O)N(CCC(=O)OCC)c4ccccn4)ccc3n2C)cc1 [BIBR-1048 (Dabigatran)],0.0654,0.815
CC(C)(Oc1ccc(CCNC(=O)c2ccc(Cl)cc2)cc1)C(=O)O,0.407,0.804
Cc1nc2n(c(=O)c1CCN1CCC(c3noc4cc(F)ccc34)CC1)CCCC2,0.481,0.492
COc1ccccc1OCC(O)CN1CCN(CC(=O)Nc2c(C)cccc2C)CC1 (stereo unspecified),0.863,0.62
CCN(CCO)CCCC(C)Nc1ccnc2cc(Cl)ccc12 (stereo unspecified),0.323,1.33
CCC(=O)O[C@]1(C(=O)SCF)[C@H](C)C[C@H]2[C@@H]3C[C@H](F)C4=CC(=O)C=C[C@]4(C)[C@@]3(F)[C@@H](O)C[C@@]21C,0.777,0.959
CN1CCCN=C1/C=C/c1cccc(O)c1,0.279,0.787
O=c1[nH]cnc2c1ncn2[C@@H]1O[C@H](CO)[C@@H](O)[C@H]1O [Inosine],0.197,0.97
CCN1CCCC(OC(=O)C(c2ccccc2)c2ccccc2)C1 (stereo unspecified),0.427,0.501
Cc1cc2nc3c(=O)[nH]c(=O)nc-3n(CC(O)C(O)C(O)COP(=O)(O)O)c2cc1C (stereo unspecified),0.933,0.535
O=C1CCC(N2C(=O)c3ccccc3C2=O)C(=O)N1 (stereo unspecified),0.261,0.635
CN1CCCCC1CCN1c2ccccc2Sc2ccc([S+](C)[O-])cc21 (stereo unspecified),0.265,1.16
C[C@H](CS)C(=O)N1CCC[C@H]1C(=O)O,0.232,0.842
CCN(CC)C(=O)c1cccc(C)c1,0.46,1.18
COc1cc2c(cc1Cc1cccc(Cl)c1F)c(=O)c(C(=O)O)cn2[C@H](CO)C(C)C [Elvitegravir (GS-9137)],0.0202,0.102
CC1=Nc2ccc(Cl)cc2S(=O)(=O)N1,0.259,0.639
CN1CCN(CC(=O)N2c3ccccc3C(=O)Nc3cccnc32)CC1,0.28,0.759
COc1ccccc1OCC(O)CO (stereo unspecified),0.274,0.991
NS(=O)(=O)c1cc2c(cc1C(F)(F)F)NC(Cc1ccccc1)NS2(=O)=O (stereo unspecified),0.428,0.653
C[N+]1(C)[C@@H]2CC[C@H]1C[C@@H](OC(=O)C(O)c1ccccc1)C2 (stereo partly specified),0.29,0.71
CCCN(CCC)CCc1cccc2c1CC(=O)N2,0.224,1.03

Compound,normalized GFP fluorescence [1],normalized DsRed fluorescence [2]
CCOC(=O)[C@H](CCc1ccccc1)N[C@@H](C)C(=O)N1CCC[C@H]1C(=O)O,0.325,0.611
CNS(=O)(=O)Cc1ccc2[nH]cc(CCN(C)C)c2c1,0.345,0.758
CCC(=O)O[C@H](CC(=O)O)C[N+](C)(C)C,0.307,1.23
CCCCOc1cc(C(=O)NCCN(CC)CC)c2ccccc2n1 [Dibucaine (Cinchocaine) HCl],0.265,0.835
CC(=O)O[C@H]1C[C@@H]2CC[C@@H]3[C@H](CC[C@@]4(C)[C@H]3C[C@H]([N+]3(C)CCCCC3)[C@@H]4OC(C)=O)[C@@]2(C)C[C@@H]1N1CCCCC1,0.425,0.572
CCCN[C@H]1CCc2nc(N)sc2C1 [Pramipexole dihydrochloride monohydrate],0.713,0.597
CO[C@H]1O[C@@H]2O[C@@]3(C)CC[C@H]4[C@H](C)CC[C@@H]([C@H]1C)[C@@]24OO3,0.327,1.13
O=C1CC2(CCCC2)CC(=O)N1CCCCN1CCN(c2ncccn2)CC1,0.698,0.71
CC(C)NCC(O)COc1ccc(CCOCC2CC2)cc1 (stereo unspecified) [Betaxolol hydrochloride (Betoptic)],0.372,0.674
CNCCCN1c2ccccc2CCc2ccccc21,0.0357,1.99
NC(N)=Nc1nc(CSCC/C(N)=N/S(N)(=O)=O)cs1,0.53,0.755
Cc1[nH]c(=O)c(C#N)cc1-c1ccncc1,0.476,0.797
O=C(Nc1c(Cl)cncc1Cl)c1ccc(OC(F)F)c(OCC2CC2)c1 [Roflumilast (Daxas)],0.368,0.773
CCCC1O[C@@H]2C[C@H]3[C@@H]4CCC5=CC(=O)C=C[C@]5(C)[C@H]4[C@@H](O)C[C@]3(C)[C@]2(C(=O)CO)O1 (stereo partly specified),0.226,1.12
CC(C)[C@H](N)C(=O)OCC(CO)OCn1cnc2c(=O)nc(N)[nH]c21 (stereo partly specified),0.546,0.722
C#C[C@]1(O)CC[C@H]2[C@@H]3CCC4=Cc5oncc5C[C@]4(C)[C@H]3CC[C@@]21C,0.414,0.779
CN(Cc1cc(Br)cc(Br)c1N)C1CCCCC1,0.459,0.919
COC(=O)N[C@H](C(=O)N1CCC[C@H]1c1ncc(-c2ccc(-c3ccc(-c4cnc([C@@H]5CCCN5C(=O)[C@@H](NC(=O)OC)C(C)C)[nH]4)cc3)cc2)[nH]1)C(C)C,0.242,0.788
CC1(C)[C@@H](O[C@H]2O[C@H](C(=O)O)[C@@H](O)[C@H](O)[C@H]2O[C@@H]2O[C@H](C(=O)O)[C@@H](O)[C@H](O)[C@H]2O)CC[C@]2(C)[C@H]3C(=O)C=C4[C@@H]5C[C@@](C)(C(=O)O)CC[C@]5(C)CC[C@@]4(C)[C@]3(C)CC[C@@H]12 [Glycyrrhizic acid],0.122,1.7
N=C(N)NC(=N)NCCc1ccccc1,0.435,0.624
Cc1ccc(C)c(OCCCC(C)(C)C(=O)O)c1,0.121,1.54
CC(=O)Nc1c(I)c(NC(C)=O)c(I)c(C(=O)O)c1I,0.477,1.13
OCc1cccnc1,0.896,0.471
OCCN1C[C@H](O)[C@@H](O)[C@H](O)[C@H]1CO,0.514,0.724
"CN1CCN2c3ncccc3Cc3ccccc3C2C1 (stereo unspecified) [Mirtazapine (Remeron, Avanza)]",0.214,1.07
C[C@H]1O[C@H](O[C@H]2[C@H](O)[C@@H](O)[C@@H](O[C@H]3[C@H](O)[C@@H](O)C(O)O[C@@H]3CO)O[C@@H]2CO)[C@H](O)[C@@H](O)[C@@H]1N[C@H]1C=C(CO)[C@@H](O)[C@H](O)[C@H]1O (stereo partly specified),0.505,0.683
